Source: PubChem BioAssay
Hits are enriched below; roughly 10% of the tested compounds scored in any of these assays.
GPT2 inh – inhibitors of human GPT2 alanine aminotransferase. Potency, µM (doses to about 57.7 µM), for inactives: at the highest dose activity change, negative = inhibition, hits mostly inhibitors. Recombinant GPT2, coupled pyruvate oxidase/HRP Amplex Red fluorescence. Q8TD30. 0.25% of 100,000 active; further: nearly all actives have a fitted effect of over 60% in size
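GPT2 10ng/uL, a-KG 250uM, L-Ala 2mM, HEPES pH7.5 + 0.0001% Tween; 30 min RT. Then Amplex mix (PO/HRP/ThPP), 30 min RT dark, fluorescence. AOA 50uM used as positive control.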
HEK293 tox – HEK 293 cell cytotoxicity; HEK 293 viability, ATP luminescence (CellTiter-Glo), 48-72 h; Potency, µM (top dose mostly 115 µM), for the others: at the highest dose activity change, negative = cytotoxicity, usual class: inhibitors; 6.6% of 94,000 active; AID 1345083; further: nearly all actives have a fitted effect of over 60% in size
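qHTS cytotoxicity; HEK 293, 250 cells/well; compound pinned; 48 or 72 hr, 37 degree Celsius, 5% CO2, 95% humidity; CellTiter-Glo, 10 min RT; luminescence (ATP).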
FLuc inh – blocks purified firefly luciferase enzyme activity; AID 1347043; Potency, µM (series often up to 115 µM), actives largely listed as inhibitors; 2.5% of 76,000 active; purified P. pyralis luciferase, luminescence, biochemical; further: nearly all actives have a fitted effect of over 65% in size
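Inhibitors were tested against purified firefly luciferase in a biochemical, low-substrate format (both substrates at 10uM) and luminescence measured with a CCD imager.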
NPR1 antag – blocks ANP-stimulated signaling of human Npr1 receptor. P16066. HEK293 hNpr1 GloSensor cGMP, ANP-stimulated luminescence. Potency, µM (top dose mostly 46.3 µM), for inactives: at the top dose activity change, negative = inhibition, actives largely listed as inhibitors. 1.6% of 76,000 active; calls by dose curve; further: nearly all actives have a fitted effect of over 60% in size
Target sequence (P16066 whole entry, looked up): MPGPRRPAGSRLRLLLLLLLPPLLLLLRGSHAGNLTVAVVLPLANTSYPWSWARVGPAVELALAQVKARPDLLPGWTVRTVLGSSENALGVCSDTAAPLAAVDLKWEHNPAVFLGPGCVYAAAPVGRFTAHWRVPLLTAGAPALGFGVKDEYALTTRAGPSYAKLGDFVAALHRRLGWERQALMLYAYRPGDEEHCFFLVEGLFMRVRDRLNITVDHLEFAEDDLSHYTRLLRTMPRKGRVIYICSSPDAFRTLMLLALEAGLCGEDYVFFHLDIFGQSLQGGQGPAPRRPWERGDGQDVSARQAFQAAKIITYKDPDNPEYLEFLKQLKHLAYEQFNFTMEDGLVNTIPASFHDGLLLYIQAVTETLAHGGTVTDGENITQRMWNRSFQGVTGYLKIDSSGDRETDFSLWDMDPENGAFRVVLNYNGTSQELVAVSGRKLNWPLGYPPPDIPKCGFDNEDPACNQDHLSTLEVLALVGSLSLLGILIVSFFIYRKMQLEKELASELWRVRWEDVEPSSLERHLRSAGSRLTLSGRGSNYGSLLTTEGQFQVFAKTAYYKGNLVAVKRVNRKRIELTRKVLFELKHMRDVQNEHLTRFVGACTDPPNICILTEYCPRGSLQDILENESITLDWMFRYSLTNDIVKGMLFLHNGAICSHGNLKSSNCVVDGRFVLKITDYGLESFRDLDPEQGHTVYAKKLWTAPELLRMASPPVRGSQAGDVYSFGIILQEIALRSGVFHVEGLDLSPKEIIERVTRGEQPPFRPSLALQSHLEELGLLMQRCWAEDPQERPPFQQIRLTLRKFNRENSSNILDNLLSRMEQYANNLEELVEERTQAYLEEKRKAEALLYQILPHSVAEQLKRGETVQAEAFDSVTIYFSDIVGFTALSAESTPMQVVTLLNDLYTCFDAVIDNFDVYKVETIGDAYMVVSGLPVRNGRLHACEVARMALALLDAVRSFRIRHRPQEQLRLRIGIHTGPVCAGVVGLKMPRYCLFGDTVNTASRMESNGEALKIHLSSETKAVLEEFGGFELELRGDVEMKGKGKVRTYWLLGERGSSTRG
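HEK293 cells stably expressing human Npr1 and cGMP GloSensor pGS-40F, loaded 2 h with 2% GloSensor reagent, given compound 30 min at room temperature. Luminescence read before and 20 min after 0.1 nM hNppA.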
NIH3T3 tox – cytotoxic compounds in NIH 3T3 cells | NIH 3T3 viability, CellTiter-Glo ATP luminescence, 48-72 h | Potency, µM (titrated, usually from 96.7 µM), without a hit: at the top dose activity change, negative = cytotoxicity, usual class: inhibitors | 4.3% of 94,000 active | AID 1345082; further: nearly all actives have a fitted effect of over 55% in size
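First NIH 3T3 cells are plated at 400 cells/well; next compound is pinned in; then plates incubate 48 or 72 hr at 37 °C; finally CellTiter-Glo is added and luminescence read after 10 min.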
Starred values were filed as active, the others as inactive; [ ] = remark or other dose. Unless noted, the call rests on the fitted dose curve; in most records, active means well fitted curve in the direction sought with a large enough effect; inconclusive means small, poorly fitted or top-dose-only effect, or another doubt; inactive means no such curve, though single readings can be large; an effect the other way counts as inactive or inconclusive. On the % scale 0 is the no-effect control and ±100 the full control effect; potency means the concentration at half of the fitted maximal effect.

How did CC(=O)Nc1cccc(-c2cc(C(=O)NCc3c(C)cc(C)[nH]c3=O)c3c(c2)N(C(C)C)CCO3)c1 do in these assays?
GPT2 inh: 2.6%; HEK293 tox: inconclusive; FLuc inh: inactive; NPR1 antag: 1.0%; NIH3T3 tox: 44.7µM*

What do the screens show for `CN1c2cc(C(=O)Nc3ccc(Oc4ccccc4)cc3)ccc2C(=O)N2CCCCC21` (stereo not drawn)?
GPT2 inh: inactive; HEK293 tox: inconclusive; FLuc inh: 50.1µM*; NPR1 antag: inconclusive; NIH3T3 tox: inconclusive

What do the screens show for `Cc1ccc(-c2cc3c(=O)n(CCNC(=O)c4ccc5ccccc5n4)ccn3n2)c(C)c1`?
GPT2 inh: inactive; HEK293 tox: inconclusive; FLuc inh: inconclusive; NPR1 antag: inconclusive; NIH3T3 tox: inconclusive

Results for CNC(=O)c1cccc(-c2cnc3[nH]cc(CC(=O)NC4CCC4)c3c2)c1 ?
GPT2 inh: inactive; HEK293 tox: inconclusive; FLuc inh: inconclusive; NPR1 antag: 2.4%[70.6 µM]; NIH3T3 tox: 39.8µM*

How did Cc1ccc(-c2cc3c(=O)n(CCNC(=O)Cc4cccc(F)c4)ccn3n2)cc1C do in these assays?
GPT2 inh: 0.7%; HEK293 tox: -17.7%; FLuc inh: 3.55µM*; NPR1 antag: inconclusive; NIH3T3 tox: inconclusive

Results for O=C(C1CCCN1C(=O)C1CCCC1)N1CCC(N2Cc3cccn3C2=O)CC1 (stereo not drawn) ?
GPT2 inh: inactive; HEK293 tox: inactive; NIH3T3 tox: -4.4%

Results for O=C(CN1CCCCCC1)N1CC(Oc2ccc(-c3noc(-c4ccccc4)n3)cc2)C1 ?
GPT2 inh: 1.6%; HEK293 tox: inconclusive; FLuc inh: inconclusive; NPR1 antag: -12.0%; NIH3T3 tox: inconclusive

How did Cc1ccc(-c2cn3c(n2)N(C(=O)c2cnn4cccnc24)CCC3)cc1 do in these assays?
GPT2 inh: inactive; HEK293 tox: 79.4µM*; FLuc inh: inactive; NPR1 antag: -2.0%; NIH3T3 tox: inactive

How did CN(Cc1cccc(C(F)(F)F)c1)S(=O)(=O)c1cccs1 do in these assays?
GPT2 inh: inactive; HEK293 tox: 89.1µM*; FLuc inh: inactive; NPR1 antag: -20.5%[70.6 µM]; NIH3T3 tox: inconclusive

What do the screens show for `Cc1cccc(C(=O)N2CCCC(c3noc(COc4ccccc4F)n3)C2)c1` (stereo not drawn)?
GPT2 inh: inactive; HEK293 tox: inconclusive; FLuc inh: inactive; NPR1 antag: -23.5%; NIH3T3 tox: inconclusive

How did COc1cccc(N2CCN(C(=O)C3CCCN(c4cnc5nccnc5c4)C3)CC2)c1 (stereo not drawn) do in these assays?
GPT2 inh: inactive; HEK293 tox: 39.8µM*; FLuc inh: inactive; NPR1 antag: inconclusive; NIH3T3 tox: inconclusive

How did COc1ccc(CCN2Cc3cc(NC(=O)c4ccccc4OC)ccc3OCC2=O)cc1 do in these assays?
GPT2 inh: -0.9%; HEK293 tox: inconclusive; FLuc inh: inactive; NPR1 antag: -19.1%; NIH3T3 tox: inconclusive

What do the screens show for `COc1ccc(CNC(=O)c2ccc3c(c2)N(C(=O)c2ccc(F)cc2)CC3)c(OC)c1`?
GPT2 inh: -1.9%; HEK293 tox: inconclusive; FLuc inh: inactive; NPR1 antag: -14.7%; NIH3T3 tox: inconclusive

What do the screens show for `Cc1noc2c(NCCCn3ccnc3)cc(-c3ccc(Cl)cc3)nc12`?
GPT2 inh: 4.0%[88.5 µM]; HEK293 tox: inconclusive; FLuc inh: inactive; NPR1 antag: 3.5%[70.6 µM]; NIH3T3 tox: inconclusive

What do the screens show for `Cc1cc(C)c(CNC(=O)c2cc(-c3ccccc3C)cc3ncn(C)c23)c(=O)[nH]1`?
GPT2 inh: 2.0%[88.5 µM]; HEK293 tox: 112µM*; FLuc inh: inactive; NPR1 antag: -4.6%[70.6 µM]; NIH3T3 tox: inconclusive

How did Cc1ccc2oc([C@H]3CCN(Cc4ccc(N(C)C)cc4)C3)nc2c1 do in these assays?
GPT2 inh: -22.3%[88.5 µM]; HEK293 tox: inconclusive; FLuc inh: 44.7µM*; NPR1 antag: -20.3%[70.6 µM]; NIH3T3 tox: inconclusive

Results for O=C(O)c1cccc(-c2n[nH]c3c2CC(=O)N(CCOc2ccccc2)C3)c1 ?
GPT2 inh: -13.2%[88.5 µM]; HEK293 tox: 1.9%[172 µM]; FLuc inh: inactive; NPR1 antag: -0.6%[70.6 µM]; NIH3T3 tox: inconclusive

How did CNC(=O)c1cc(C)nc2onc(C3CCCN(C(=O)c4cccnc4)C3)c12 (stereo not drawn) do in these assays?
HEK293 tox: -18.3%; NIH3T3 tox: -16.8%

How did COc1ccc(-c2cc(-c3cnn(C)c3)cn3cncc23)cn1 do in these assays?
GPT2 inh: -21.8%[88.5 µM]; HEK293 tox: inconclusive; FLuc inh: inactive; NPR1 antag: -12.9%[70.6 µM]; NIH3T3 tox: inconclusive

What do the screens show for `Cc1ccccc1C(=O)N(C)Cc1ccc(-c2ccccc2)cc1`?
GPT2 inh: -2.7%[88.5 µM]; HEK293 tox: inconclusive; FLuc inh: inactive; NPR1 antag: inconclusive; NIH3T3 tox: 50.1µM*

Results for COc1cc2c(cc1OC)C(CNC(=O)c1ccc(C)cc1)N(C(=O)NC(C)C)CC2 (stereo not drawn) ?
GPT2 inh: 4.3%; HEK293 tox: 39.8µM*; FLuc inh: inactive; NPR1 antag: -1.4%; NIH3T3 tox: -2.9%

How did CC(=O)N1CCN(C(=O)c2ccc3nc(-c4ccnc(Cl)c4)oc3c2)CC1 do in these assays?
GPT2 inh: -3.4%[88.5 µM]; HEK293 tox: -9.3%[172 µM]; NIH3T3 tox: -24.3%[138 µM]

How did CC(C)CCNC(=O)c1cnc2n1CCN(Cc1ccccc1Cl)CC2 do in these assays?
GPT2 inh: 0.7%[88.5 µM]; HEK293 tox: inconclusive; FLuc inh: inactive; NPR1 antag: -14.2%[70.6 µM]; NIH3T3 tox: inconclusive

How did N#Cc1cccc(NC(=O)O[C@@H]2CO[C@H]3[C@@H]2OC[C@@H]3Nc2nccc(-c3ccc4c(c3)OCO4)n2)c1 do in these assays?
GPT2 inh: -3.6%; HEK293 tox: 28.2µM*; FLuc inh: inactive; NPR1 antag: -30.3%; NIH3T3 tox: inconclusive

Results for COc1ccc(CN2C(=O)CO[C@H]3CN(Cc4c[nH]c5ccccc45)C[C@H]32)cc1 ?
GPT2 inh: 3.3%[88.5 µM]; HEK293 tox: inconclusive; FLuc inh: inactive; NPR1 antag: inconclusive; NIH3T3 tox: inconclusive

What do the screens show for `O=C(NCc1cccc(C(F)(F)F)c1)C1CCCN(Cc2cccc(-c3cccs3)c2)C1` (stereo not drawn)?
HEK293 tox: inconclusive; NIH3T3 tox: 7.94µM*

What do the screens show for `COc1ccc(CNC(=O)C2CCN(Cc3ccccc3-c3ccccc3F)CC2)cc1`?
HEK293 tox: 44.7µM*; NIH3T3 tox: inconclusive

How did Cc1ccc([S+](=O)([O-])N2CCC(c3nn(-c4ccccn4)c(=O)[nH]3)CC2)cc1 do in these assays?
GPT2 inh: inactive; HEK293 tox: inconclusive; NIH3T3 tox: inconclusive
